± gives the standard deviation.

Common to all, as to details: modulator concentration 10 µM
Experiment [1] concerns RAW-Dual (murine macrophage reporter line). The experiment is described as follows: NF-kB reporter (SEAP) activity fold change vs agonist alone; higher = enhanced NF-kB activity. An outline of the steps:
(§1)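 Compound reached 10 μM final in each well by pin transfer, onto RAW-Dual murine macrophage reporter cells seeded at 50 000 per well in 384-well plates. After 1 hour at 37 °C, the cells were stimulated overnight with a PRR agonist. SEAP in the supernatant was read with QUANTI-Blue at 620 nm absorbance for NF-κB, and Lucia luciferase was read with QUANTI-Luc luminescence for IRF. Each signal was turned into fold change against the mean agonist-only control on the same plate, and two replicate plates were averaged with propagated errors.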

Experiment [2] has the same test system. The experiment is described as follows: IRF reporter (Lucia luciferase) activity fold change vs agonist alone; higher = enhanced IRF activity. An outline of the steps: as §1
For experiment [3] the test system is unchanged. The experiment is described as follows: viability score (confluency relative to resting cells, overnight) (fraction); higher = more viable, active = viable (0.7 or more). The essentials: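 RAW-Dual macrophages in 384-well plates were treated overnight with compound at 10 μM final. IncuCyte imaging recorded confluency, and IncuCyte software built two confluency masks across every imaged well. The viability score expresses confluency relative to resting cells and was judged against a cutoff, which a compound met only if both masks exceeded 70% of resting cells.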

Setting [4] is: agonist: CpG ODN 1826 0.5 ug/mL.

`COCCOCC1CCN(C(=O)c2cc(-c3cccc(OC)c3)n[nH]2)CC1`: the NF-kB reporter is 1.09 ± 0.076 in experiment [1] (setting [4]), 0.967 ± 0.092 in experiment [1] (agonist: LPS 0.1 ug/mL) and 0.992 ± 0.051 in experiment [1] (agonist: MPLA […]). Also, the figures for the IRF reporter in experiment [2] (agonist: 3'3'-cGAMP 10 ug/mL), in experiment [2] (agonist: LPS 0.1 ug/mL) and in experiment [2] (agonist: MPLA […]) were 0.957 ± 0.039, 1.04 ± 0.059 and 0.985 ± 0.2, respectively. The viability score in experiment [3] is 0.995 (active).
Take `COC(=O)C1C(=O)C(=CNc2ccccc2O)C(=O)CC1(C)C` (stereo not drawn): the NF-kB reporter in experiment [1] (setting [4]) was 1.66 ± 0.29; in experiment [1] (agonist: LPS 0.1 ug/mL), 1.53 ± 0.13; in experiment [1] (agonist: MPLA […]), 2.44 ± 0.19. In addition, the IRF reporter is 0.183 ± 0.011 in experiment [2] (agonist: 3'3'-cGAMP 10 ug/mL), 1.19 ± 0.11 in experiment [2] (agonist: LPS 0.1 ug/mL) and 1.02 ± 0.14 in experiment [2] (agonist: MPLA […]). The viability score in experiment [3] is 0.557 (inactive).
For `O=C(CCC1CCCCC1)Nc1ccc(Br)cc1`, the NF-kB reporter was found to be 1.02 ± 0.068 in experiment [1] (setting [4]), 0.98 ± 0.074 in experiment [1] (agonist: LPS 0.1 ug/mL) and 1.07 ± 0.029 in experiment [1] (agonist: MPLA […]). Besides, the IRF reporter in experiment [2] (agonist: 3'3'-cGAMP 10 ug/mL) came out at 0.591 ± 0.029; in experiment [2] (agonist: LPS 0.1 ug/mL) it was 0.922 ± 0.048; in experiment [2] (agonist: MPLA […]), 0.976 ± 0.096. Also, the viability score in experiment [3] was 0.986 (active).
On to `Cc1cccc(Oc2ccc(NC(=O)c3ccco3)cc2)c1`, for which the NF-kB reporter in experiment [1] (setting [4]) was 0.777 ± 0.18; in experiment [1] (agonist: LPS 0.1 ug/mL), 0.981 ± 0.081; in experiment [1] (agonist: MPLA […]), 1 ± 0.095. For the same compound, the IRF reporter worked out at 0.516 ± 0.037 in experiment [2] (agonist: 3'3'-cGAMP 10 ug/mL), 1.07 ± 0.24 in experiment [2] (agonist: LPS 0.1 ug/mL) and 1.27 ± 0.14 in experiment [2] (agonist: MPLA […]). In addition, the viability score in experiment [3] is 0.97 (active).
In the case of `COC(=O)C1C(=O)CC(C)(O)C(C(=O)OC)C1c1ccc2c(c1)OCO2` (stereo not drawn), the values for the NF-kB reporter in experiment [1] (setting [4]), in experiment [1] (agonist: LPS 0.1 ug/mL) and in experiment [1] (agonist: MPLA […]) were 1.03 ± 0.088, 1.08 ± 0.081 and 0.958 ± 0.085, respectively. For the same compound, the IRF reporter in experiment [2] (agonist: 3'3'-cGAMP 10 ug/mL) was 1 ± 0.038; in experiment [2] (agonist: LPS 0.1 ug/mL) it was 1.57 ± 0.16; in experiment [2] (agonist: MPLA […]) it was 1.14 ± 0.11. Further, the viability score in experiment [3] is 0.989 (active).
Consider `CC[C@@]1(O)C(=O)OCc2c1cc1n(c2=O)Cc2cc3c(CN(C)C)c(O)ccc3nc2-1.Cl`, for which the NF-kB reporter in experiment [1] (setting [4]) is 2.27 ± 0.11; in experiment [1] (agonist: LPS 0.1 ug/mL) it was 1.41 ± 0.12; in experiment [1] (agonist: MPLA […]), 2.16 ± 0.11. Besides, the IRF reporter in experiment [2] (agonist: 3'3'-cGAMP 10 ug/mL) was determined as 2.12 ± 0.15; in experiment [2] (agonist: LPS 0.1 ug/mL), 2.89 ± 0.17; in experiment [2] (agonist: MPLA […]) it was 3.26 ± 0.26. Further, the viability score in experiment [3] is 0.725 (active).
For the compound `COc1ccc(CC(=O)Nc2nc(CSCc3ccc(F)cc3)cs2)cc1`, the figures for the NF-kB reporter in experiment [1] (setting [4]), in experiment [1] (agonist: LPS 0.1 ug/mL) and in experiment [1] (agonist: MPLA […]) were 0.968 ± 0.057, 1.06 ± 0.081 and 1.08 ± 0.069, respectively. In addition, the IRF reporter was found to be 0.832 ± 0.036 in experiment [2] (agonist: 3'3'-cGAMP 10 ug/mL), 0.981 ± 0.045 in experiment [2] (agonist: LPS 0.1 ug/mL) and 0.968 ± 0.1 in experiment [2] (agonist: MPLA […]). For the same compound, the viability score in experiment [3] was 0.941 (active).
With `CCOc1ccccc1OCCCCOc1ccc(Cl)c(C)c1`, the values for the NF-kB reporter in experiment [1] (setting [4]), in experiment [1] (agonist: LPS 0.1 ug/mL) and in experiment [1] (agonist: MPLA […]) were 0.947 ± 0.11, 1.12 ± 0.081 and 1.07 ± 0.084, respectively. The IRF reporter in experiment [2] (agonist: 3'3'-cGAMP 10 ug/mL) was found to be 0.937 ± 0.1; in experiment [2] (agonist: LPS 0.1 ug/mL), 1.03 ± 0.16; in experiment [2] (agonist: MPLA […]), 1.15 ± 0.35. The viability score in experiment [3] was 1 (active).
With `CC(C)N1CCN(c2ccc(OC[C@H]3CO[C@](Cn4cncn4)(c4ccc(Cl)cc4Cl)O3)cc2)CC1`, the NF-kB reporter came out at 1.04 ± 0.078 in experiment [1] (setting [4]), 1.15 ± 0.077 in experiment [1] (agonist: LPS 0.1 ug/mL) and 1.08 ± 0.027 in experiment [1] (agonist: MPLA […]). Moreover, the IRF reporter in experiment [2] (agonist: 3'3'-cGAMP 10 ug/mL) was found to be 0.832 ± 0.048; in experiment [2] (agonist: LPS 0.1 ug/mL) it was 1.05 ± 0.042; in experiment [2] (agonist: MPLA […]), 1.02 ± 0.11. For the same compound, the viability score in experiment [3] was 0.997 (active).
Regarding `COc1cccc(CCc2ccccc2OCC(CN(C)C)OC(=O)CCC(=O)O)c1.Cl` (stereo not drawn), the NF-kB reporter in experiment [1] (setting [4]) is 0.428 ± 0.063; in experiment [1] (agonist: LPS 0.1 ug/mL) it was 0.948 ± 0.3; in experiment [1] (agonist: MPLA […]), 0.925 ± 0.057. Further, the IRF reporter in experiment [2] (agonist: 3'3'-cGAMP 10 ug/mL) came out at 0.512 ± 0.018; in experiment [2] (agonist: LPS 0.1 ug/mL) it was 1.25 ± 0.31; in experiment [2] (agonist: MPLA […]), 0.984 ± 0.19. Moreover, in experiment [3], the viability score was 0.995 (active).
On to `Cc1cn2c(nc1=O)OC1C(O)C(CO)OC12` (stereo not drawn), for which the NF-kB reporter in experiment [1] (setting [4]) came out at 1.01 ± 0.08; in experiment [1] (agonist: LPS 0.1 ug/mL), 1.02 ± 0.075; in experiment [1] (agonist: MPLA […]), 0.953 ± 0.091. For the same compound, the IRF reporter in experiment [2] (agonist: 3'3'-cGAMP 10 ug/mL) was determined as 1.02 ± 0.048; in experiment [2] (agonist: LPS 0.1 ug/mL) it was 1.29 ± 0.2; in experiment [2] (agonist: MPLA […]), 1.44 ± 0.4. Also, the viability score in experiment [3] was 1.03 (active).
For the compound `CC1CC(C)CN(C(=O)CSc2nnc(Cc3ccccc3)o2)C1` (stereo not drawn), the results for the NF-kB reporter in experiment [1] (setting [4]), in experiment [1] (agonist: LPS 0.1 ug/mL) and in experiment [1] (agonist: MPLA […]) were 0.917 ± 0.048, 1.06 ± 0.091 and 0.879 ± 0.11, respectively. The results for the IRF reporter in experiment [2] (agonist: 3'3'-cGAMP 10 ug/mL), in experiment [2] (agonist: LPS 0.1 ug/mL) and in experiment [2] (agonist: MPLA […]) were 1.01 ± 0.071, 0.944 ± 0.093 and 0.858 ± 0.34, respectively. Moreover, the viability score in experiment [3] is 0.981 (active).
Regarding `Cc1ccc(C)c(C(=O)c2ccccc2NC(=O)c2ccccn2)c1`, the values for the NF-kB reporter in experiment [1] (setting [4]), in experiment [1] (agonist: LPS 0.1 ug/mL) and in experiment [1] (agonist: MPLA […]) were 0.733 ± 0.041, 0.85 ± 0.071 and 0.839 ± 0.054, respectively. Moreover, the IRF reporter in experiment [2] (agonist: 3'3'-cGAMP 10 ug/mL) stood at 1.01 ± 0.068; in experiment [2] (agonist: LPS 0.1 ug/mL), 1.18 ± 0.15; in experiment [2] (agonist: MPLA […]), 1.11 ± 0.13. Besides, in experiment [3], the viability score is 1.01 (active).
In the case of `Clc1ccc2nsnc2c1NC1=NCCN1` [Prestw-1182], the results for the NF-kB reporter in experiment [1] (setting [4]), in experiment [1] (agonist: LPS 0.1 ug/mL) and in experiment [1] (agonist: MPLA […]) were 1.14 ± 0.1, 1.06 ± 0.085 and 0.958 ± 0.044, respectively. In addition, the figures for the IRF reporter in experiment [2] (agonist: 3'3'-cGAMP 10 ug/mL), in experiment [2] (agonist: LPS 0.1 ug/mL) and in experiment [2] (agonist: MPLA […]) were 0.965 ± 0.044, 0.93 ± 0.05 and 1.01 ± 0.13, respectively. For the same compound, the viability score in experiment [3] is 0.995 (active).

(Values after the supplement of paper PMC10646978.)
